Source: PubChem
This is a sample that favours compounds with a hit; in the whole collection about 1.1% have one here.
BRCA1 expr up – activators of BRCA1 expression. MCF7-BRCA1-FFLuc reporter, luminescence, 48 h; response scale: scaled: vehicle 0%, 10 µM genistein 100%. Potency, µM (doses to about 46.1 µM), for inactives: at the top dose activation, usual class: activators. 380,000 compounds, 1.1% hits; note: potency is the fitted concentration of half-maximal effect; nearly all actives have a fitted effect of over 80% in size
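MCF7-BRCA1-FFLuc cells, 2000/well in phenol-red-free MEM, attached 2 h then treated 48 h at 37 C. Luciferase luminescence read 15 min after reagent; normalized to genistein maximum activation (10microM) and DMSO, concentration-response fitted.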
PTHR1 ag – activates the human parathyroid hormone receptor PTHR1; 410,000 compounds, 0.075% hits; Potency, µM (series often up to 115 µM), for the others: at the highest dose activation, usual class: activators; Q03431; HEK293 GP2 PTHR1 cells, GloSensor cAMP luminescence, 1 h; note: potency is the fitted concentration of half-maximal effect; nearly all actives have a fitted effect of over 55% in size
Target sequence (Q03431 whole entry, looked up): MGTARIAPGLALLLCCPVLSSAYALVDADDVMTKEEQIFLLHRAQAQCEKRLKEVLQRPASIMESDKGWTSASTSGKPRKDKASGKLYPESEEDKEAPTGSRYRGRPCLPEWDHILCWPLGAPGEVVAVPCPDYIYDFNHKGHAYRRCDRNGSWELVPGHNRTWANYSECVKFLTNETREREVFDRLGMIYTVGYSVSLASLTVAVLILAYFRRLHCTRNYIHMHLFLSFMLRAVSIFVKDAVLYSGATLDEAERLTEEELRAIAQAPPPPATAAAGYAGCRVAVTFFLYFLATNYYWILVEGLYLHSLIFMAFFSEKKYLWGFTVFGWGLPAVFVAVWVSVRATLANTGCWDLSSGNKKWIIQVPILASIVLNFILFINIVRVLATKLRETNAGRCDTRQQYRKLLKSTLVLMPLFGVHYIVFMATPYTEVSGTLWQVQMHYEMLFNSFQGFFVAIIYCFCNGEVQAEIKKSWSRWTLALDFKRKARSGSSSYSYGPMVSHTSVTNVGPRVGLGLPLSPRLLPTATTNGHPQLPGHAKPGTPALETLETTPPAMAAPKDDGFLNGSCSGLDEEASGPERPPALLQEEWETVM
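HEK-293-derived GP2 cells expressing PTHR1 and a GloSensor cAMP reporter, 3,000/well, plated overnight, given luciferin plus IBMX (each 0.5 mM as added) for 1 h at 37 °C, then compound for 1 h at 37 °C. Luminescence was read after 15 min at room temperature.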
p53 reactivator – mutant p53 re-activation in reporter cells; H1299 p53-A138V BP100-luciferase reporter, luminescence, 24 h; Potency, µM (doses to about 92.2 µM), for inactives: top-dose activity change, positive = activation, actives largely listed as activators; 320,000 compounds, 0.063% hits; note: potency is the fitted concentration of half-maximal effect; % of control where 0% means no effect; nearly all actives have a fitted effect of over 45% in size
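H1299 (p53-null), stable ts p53-A138V + BP100-Luc; 1000 cells/well, Opti-MEM/10% FBS; cpd 4 pt, 1:5; 24 h, 37 deg C, 5% CO2; detection reagent 10 min RT; luminescence.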
LDHA inh – inhibitors of human lactate dehydrogenase A | AID 1347041 | purified LDHA, NADH/diaphorase-resazurin fluorescence; hits give low values | P00338 | 480,000 compounds, 0.15% hits | activity change, % (values are at about 110 or 230 µM); in the data active = activity change below about -30%; inconclusive = mostly about -25% to -30%;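 note: plate controls were DMSO wells for no effect and wells without enzyme for full effect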
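Enzyme activity of human lactate dehydrogenase 5 (2 nM; 0.06 mM NADH, 0.2 mM pyruvate, 5 min, RT) is measured via a resazurin/diaphorase fluorescence readout of residual NADH.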
RGS4 inhibitor – blocks human RGS4-accelerated GTP hydrolysis | 390,000 compounds, 0.039% hits | Potency, µM (doses to about 114 µM), inactives show at the top dose activity change, negative = inhibition, most hits filed as inhibitors | P49798 | Transcreener GDP fluorescence polarization, RGS4-accelerated GTP hydrolysis; note: potency is the fitted concentration of half-maximal effect; % is set by controls: 0 for no effect and ±100 for the full control effect; nearly all actives have a fitted effect of over 75% in size
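MLSMR compounds (23 nl, pin-transferred) preincubated 10 min at room temperature with a 500nM (2x) first reagent, then RGS4 at 900nM (2x) plus Transcreener GDP mix added; fluorescence polarization (620/688 nm) read before and after 90 min at 30 °C.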
Numbers without * were called inactive; i = inactive; ? = inconclusive; nt = no result shown; [ ] = another dose, or the depositor's remark. Unless noted, calls come from the whole dose curve; as a rule, active = well fitted curve in the direction sought with a large enough effect; inconclusive = small, poorly fitted or top-dose-only effect, or another doubt; inactive = no such curve, though single readings can be large; an effect the other way counts as inactive or inconclusive.

SMILES	BRCA1 expr up	PTHR1 ag	p53 reactivator	LDHA inh	RGS4 inhibitor
Cc1ccc(N(C(=O)Nc2ccccc2)C2=NCC(C)S2)cc1 (configuration not stated)	27%	-45%[57.5 µM]	12%	-3	0%
CCOC(=O)c1ccc(Nc2ncnc3nc[nH]c23)cc1	6.3µM*	i	51%	2	9%
COc1cccc2cc(C(=O)Nc3ccc(C)cc3)c(=O)oc12	nt	i	nt	-3	-1%
O=C(O)c1ccc(-c2ccc(Br)cc2)s1	nt	nt	nt	-9	nt
O=C(CSc1ccccn1)Nc1ccc2ccccc2c1	nt	nt	13%	nt	nt
Cc1ccc(Nc2cc(C)nc(-c3ccccc3)n2)cc1	3.2µM*	-38%	?	1	4%
C=C(Cl)CN1CCC(C(=O)NCCc2ccccc2F)CC1	nt	nt	nt	-4	nt
Cc1c(-c2ccccc2)sc2ncn(CC(=O)NC3CCCc4ccccc43)c(=O)c12 (configuration not stated)	nt	nt	nt	-2	nt
Cc1ccc(-c2cc(C(=O)N3CCN(C(=O)c4ccco4)CC3)c3ccccc3n2)o1	nt	nt	nt	-15	nt
CCNC(=S)N/N=C(/C)c1ccccc1Br	nt	nt	nt	-10	nt
Cc1ccc(NS(=O)(=O)c2cc(-c3cnc(C)o3)ccc2C)c(Cl)c1	nt	nt	nt	-5	nt
Fc1cccc(CSc2ccc(-c3ccc4c(c3)OCO4)nn2)c1	83%	i	?	-6	-10%
CCCCCn1cnc2c(sc3nc4c(cc32)CSC(C)(C)C4)c1=O	2.2µM*	-79%	?	-1	-15%
CC(C)(C)CC(=O)O/N=C(\N)c1ccccn1	5µM*	-8%	?	-6	-10%
O=C(CCN1C(=O)c2cccc3cccc(c23)C1=O)NC1CCS(=O)(=O)C1 (configuration not stated)	10µM*	-2%	9%	-6	-4%
CCOc1ccc(C(=O)Nc2ccc3c(c2)OCCO3)cc1OC	10µM*	i	21%	4	-13%
O=C(NCc1ccccc1)c1c[nH]c2cc3c(cc2c1=O)OCCO3	?	-50%[57.5 µM]	11µM*	-2	26%
Cc1cccc(NC(=O)CCc2ncc(-c3ccc(F)cc3)o2)c1C	nt	nt	nt	-3	nt
CN(C)c1ccc(NC(=O)c2ccc3nc[nH]c3c2)cc1	13µM*	-14%	?	2	-37%
CC(C)c1ccc(NC(=O)C2CC3CCC2C3)cc1 (configuration not stated)	6.3µM*	-25%	5%	-5	-27%
CCN(CC)C(=S)SCc1csc(C)n1	nt	nt	nt	3	nt
N#C/C(C(=O)c1ccccc1)=C1/CCCN1	31%	-11%[57.5 µM]	12%	-1	-11%
CSc1ccc(C2c3c(-c4ccccc4O)n[nH]c3C(=O)N2CCO)cc1 (configuration not stated)	nt	nt	nt	-3	nt
COc1cc(N=Nc2ccc3ccccc3c2)ccc1O	5µM*	-3%	nt	1	16%
COc1cccc2cc(C(=O)N3CCN(c4ccc(C)cc4)CC3)c(=O)oc12	nt	nt	nt	-2	nt
SMILES	BRCA1 expr up	PTHR1 ag	p53 reactivator	LDHA inh	RGS4 inhibitor
COCCn1c(C)cc(/C=C2/NC(=O)N(c3cccc(Cl)c3)C2=O)c1C	7.9µM*	-10%	12%	0	-27%
COc1ccc(/C=C/C(=O)C2(O)CCCCC2)cc1	29%	i	40µM*	-5	20%
Cn1c(C(=O)NCc2cccs2)cc2oc3ccccc3c21	13µM*	-38%[57.5 µM]	2%	4	26%
COc1cccc(C(=O)OCC(=O)Nc2sc3c(c2C(N)=O)CCC3)c1O	-30%	-13%	8%	-1	-37%
Oc1ccc(/C=C/c2cnccn2)cc1	13µM*	i	20%	1	11%
O=C(Cc1sc(-c2ccccc2)nc1-c1ccccc1)Nc1ccccc1	-17%	-11%[57.5 µM]	-5%	-3	-28%
CCN(CC)S(=O)(=O)c1ccc(=O)n(Cc2cc(=O)oc3cc(C)ccc23)c1	nt	nt	nt	6	nt
Cc1ccc(C)c(NC(=S)N/N=C/C2=CCC3CC2C3(C)C)c1 (configuration not stated)	nt	nt	nt	1	nt
O=c1c2ccccc2nc(-c2ccco2)n1Cc1ccccc1	7.9µM*	-89%	nt	-1	-17%
Cc1cc(NC(=O)c2cc(C3CC3)on2)no1	6.3µM*	i	5%	2	-14%
NC(=O)C1CCN(c2nc(-c3ccc(Br)cc3)cs2)CC1	1.8µM*	i	-5%	-3	-2%
O=C(Nc1ccccc1)N1CCOCC1	4%	-6%	4%	1	24%
O=C(CSc1nnc2ccc(-c3cccnc3)nn12)NC1CCCCC1	nt	nt	nt	0	nt
CN(C)c1cccc(-c2csc(N3CCC(C(N)=O)CC3)n2)c1	?	-6%	20%	2	0%
CC(=O)n1nc(-c2ccco2)nc1SCc1ccccc1	11µM*	-26%	20%	-2	-18%
COc1ccc2[nH]c(-c3ccccc3)cc2c1	3.5µM*	-35%	?	-5	-6%
O=C1c2ccccc2S(=O)(=O)N1CC1CC(c2ccc(Cl)cc2)=NO1 (configuration not stated)	3.2µM*	-40%	?	-1	-28%
CCCCCOc1ccc(NS(C)(=O)=O)cc1	11µM*	-8%	?	4	24%
Cn1cnc2cc(NCc3ccc(Cl)cc3)ccc21	5µM*	-13%	-1%	6	-23%
COc1cc(C2CC(=O)Oc3c2c(=O)[nH]c2ccccc32)cc2c1OCO2 (configuration not stated)	nt	nt	nt	-38*	nt
CCCc1nnc2sc(COc3ccc(Br)cc3)nn12	nt	nt	nt	-4	nt
N#Cc1ccc(C=NN2CCCCCC2)cc1	6.3µM*	i	nt	-9	2%
COc1ccc(NS(=O)(=O)c2ccc(OCC(=O)Nc3ccc4c(c3)OCO4)c(C)c2)cc1	nt	nt	nt	4	nt
CN1CCN(CCc2nc3cc(NC(=O)c4ccco4)ccc3n2C)CC1	0%	-24%	-1%	-5	-12%
CC(OC(=O)c1ccc2ccccc2c1)C(=O)N(C)Cc1ccccc1 (configuration not stated)	-16%	-62%	3%	-3	28%
CC(C(=O)Nc1ccc(C#N)cc1)n1nnc(-c2ccc(F)cc2)n1 (configuration not stated)	nt	nt	nt	5	nt
CS(=O)(=O)N1CCC(NC(=O)c2ccc3ccccc3n2)CC1	nt	nt	nt	6	nt
CC(C)n1cnnc1SCC(=O)Nc1ccc(N2CCCCC2)cc1	44%	i	6%	1	2%
CCNC(=S)Nc1ccc2c(c1)oc1ccccc12	4.5µM*	-12%	nt	-2	5%
